Reference: PubChem BioAssay (EPA / NIEHS)
Values joined by “and” are separate entries in the source; they are usually repeats but may differ in a detail not shown here. Identical values can stand only once. Some compounds were tested as several samples or in several runs, with calls that do not always agree. Active and inactive are the calls of the source. Rule for the calls: active = hit-call score of the fitted dose curve at least 0.9, where 1 is the maximum; inactive = score below 0.9.

Experiments:
[1] = read-out: Thrombomodulin, THBD (gene 7056); assay: BSK_CASM3C_Thrombomodulin: BioMAP Diversity Plus: CASM3C Assay for Thrombomodulin Biomarker Activity (AID 2283051); settings: primary human coronary artery smooth muscle cells; actives raise or lower the signal;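 note: thrombomodulin protein level measured by ELISA 24 h after dosing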
[2] = read-out: Tissue Factor, F3 (gene 2152); assay: BSK_CASM3C_TissueFactor: BioMAP Diversity Plus: CASM3C Assay for Tissue Factor Biomarker Activity (AID 2283052); settings: primary human coronary artery smooth muscle cells; actives raise or lower the signal;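 note: cell surface tissue factor protein level read by ELISA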
[3] = read-out: Interferon-gamma inducible Protein 10 (IP10), CXCL10 (gene 3627); assay: BSK_hDFCGF_IP10: BioMAP Diversity Plus: hDFCGF Assay for Interferon-gamma inducible Protein 10 (IP10) Biomarker Activity (AID 2283053); settings: primary human foreskin fibroblasts; actives raise or lower the signal
In short: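 Primary foreskin fibroblasts, human; 24 h compound exposure; IP-10 by ELISA; bidirectional fit vs DMSO.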

[4] = read-out: Urokinase-type plasminogen activator receptor (uPAR), PLAUR (gene 5329); assay: BSK_CASM3C_uPAR: BioMAP Diversity Plus: CASM3C Assay for Urokinase-type plasminogen activator receptor (uPAR) Biomarker Activity (AID 2283054); settings: primary human coronary artery smooth muscle cells; actives raise or lower the signal;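 note: cell-surface uPAR protein level quantified by ELISA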
[5] = read-out: Vascular cell adhesion molecule 1 (VCAM1), VCAM1 (gene 7412); assay: BSK_CASM3C_VCAM1: BioMAP Diversity Plus: CASM3C Assay for Vascular cell adhesion molecule 1 (VCAM1) Biomarker Activity (AID 2283055); settings: primary human coronary artery smooth muscle cells; actives raise or lower the signal;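 note: VCAM-1 protein level quantified by ELISA on the cells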
[6] = read-out: Epidermal growth factor receptor (EGFR), EGFR (gene 1956); assay: BSK_hDFCGF_EGFR: BioMAP Diversity Plus: hDFCGF Assay for Epidermal growth factor receptor (EGFR) Biomarker Activity (AID 2283057); settings: primary human foreskin fibroblasts; actives raise or lower the signal
In short: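 hDFCGF system, primary human foreskin fibroblasts; compound 24 h; EGFR measured by ELISA; DMSO = negative control/baseline; bidirectional fitting.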

[7] = read-out: Interleukin-8 (IL8), CXCL8 (gene 3576); assay: BSK_hDFCGF_IL8: BioMAP Diversity Plus: hDFCGF Assay for Interleukin-8 (IL8) Biomarker Activity (AID 2283058); settings: primary human foreskin fibroblasts; actives raise or lower the signal
In short: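 IL-8 levels from compound-treated primary human fibroblasts were read by ELISA at 24 h, with DMSO serving as baseline for bidirectional fitting.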

[8] = BSK_hDFCGF_Proliferation: Cell Proliferation Assessment in the BioMAP Diversity Plus: hDFCGF Assay (AID 2283059); settings: primary human foreskin fibroblasts;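 note: curves fitted for both rise and fall of signal versus DMSO baseline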
In short: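 Steps: dose primary human dermal fibroblasts (foreskin); […] fix in 10% TCA; stain with 0.1% SRB; read 560 nm; fit gain or loss of signal against DMSO.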

[9] = read-out: Macrophage colony-stimulating factor (MCSF), CSF1 (gene 1435); assay: BSK_hDFCGF_MCSF: BioMAP Diversity Plus: hDFCGF Assay for Macrophage colony-stimulating factor (MCSF) Biomarker Activity (AID 2283060); settings: primary human foreskin fibroblasts; actives raise or lower the signal
In short: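 M-CSF levels, determined by ELISA, are taken at 24 h after dosing human skin fibroblasts. Responses in either direction are fitted with DMSO serving as the baseline.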

[10] = read-out: Collagen III, COL3A1 (gene 1281); assay: BSK_hDFCGF_CollagenIII: BioMAP Diversity Plus: hDFCGF Assay for Collagen III Biomarker Activity (AID 2283056); settings: primary human foreskin fibroblasts; actives raise or lower the signal
In short: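 Cells: human foreskin fibroblasts, primary. Dosing followed by 24 h incubation, then ELISA for collagen III. Both increases and decreases scored relative to DMSO.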

Compound | outcome [1] | outcome [2] | outcome [3] | outcome [4] | outcome [5] | outcome [6] | outcome [7] | outcome [8] | outcome [9] | AC50 [2] | AC50 [3] | AC50 [4] | AC50 [5] | AC50 [10] | AC50 [7] | AC50 [8] | AC50 [9] | outcome [10] | AC50 [1]
CCCCCCCCCC=O | inactive | inactive | inactive | inactive | inactive | inactive | inactive | inactive | inactive | – | – | – | – | – | – | – | – | – | –
CCCCC/C=C/C=C/C=O | inactive | – | – | – | – | inactive | – | – | – | 30.8 µM (active) | 14.5 µM (active) | 32.9 µM (active) | 20 µM (active) | 10.8 µM (active) | 30.1 µM (active) | 4.99 µM (active) | 10.7 µM (active) | – | –
CCCCCCCCC=O | inactive | inactive | inactive | inactive | inactive | inactive | inactive | inactive | inactive | – | – | – | – | – | – | – | – | inactive | –
CC(C)(COC(=O)c1ccccc1)COC(=O)c1ccccc1 | inactive | inactive | inactive | inactive | inactive | inactive | inactive | – | – | – | – | – | – | – | – | 32.1 µM (active) | 20 µM (active) | – | –
CC(=O)[C@H]1CC[C@H]2[C@@H]3CC=C4C[C@@H](O)CC[C@]4(C)[C@H]3CC[C@]12C | inactive | inactive | inactive | inactive | inactive | inactive | inactive | inactive | inactive | – | – | – | 9.48 µM (active) | – | – | – | – | – | –
Cc1cc(C2(c3cc(C)c(O)cc3C)OS(=O)(=O)c3ccccc32)c(C)cc1O | inactive | inactive | inactive | inactive | inactive | inactive | inactive | inactive | inactive | – | – | – | – | – | – | – | – | – | –
C[C@H]1C[C@@H]2[C@H]([C@@H](O)C[C@@]3(C)[C@H]2CC[C@]3(O)C(=O)CO)[C@@]2(C)C=CC(=O)C=C12 | inactive | inactive | inactive | inactive | – | inactive | inactive | inactive | inactive | – | – | 1.2 µM (active) | 860 nM (active) and 150 nM (active) | – | – | – | – | inactive | –
BrC1CCC(Br)C(Br)CCC(Br)C(Br)CCC1Br (configuration not stated) | inactive | inactive | inactive | inactive | inactive | inactive | inactive | – | – | – | – | – | – | – | – | 1.33 µM (active) | 4.61 µM (active) | inactive | –
c1ccc2c(c1)c1cccc3ccc4cccc2c4c31 | inactive | inactive | inactive | inactive | inactive | inactive | inactive | inactive | inactive | – | – | – | – | – | – | – | – | inactive | –
CCn1c2ccccc2c2cc(N)ccc21 | – | inactive | inactive | inactive | inactive | inactive | inactive | inactive | inactive | – | – | – | – | – | – | – | – | – | 2.7 µM (active)
O=C(O)C[C@H](O)C[C@H](O)/C=C/c1c(C2CC2)nc2ccccc2c1-c1ccc(F)cc1 | – | – | inactive | inactive | – | inactive | inactive | – | inactive | 0.0041 µM (active) | – | – | 0.0041 µM (active) | – | – | 0.992 µM (active) | – | inactive | 0.0287 µM (active)
O=C(O)c1cn(C2CC2)c2cc(N3CCNCC3)c(F)cc2c1=O | inactive | inactive | inactive | inactive | inactive | inactive | inactive | inactive | – | – | – | – | – | – | – | – | – | inactive | –
COc1cc(C=O)ccc1OC(=O)C(C)C | inactive | inactive | inactive | inactive | inactive | inactive | inactive | inactive | inactive | – | – | 5.27 µM (active) | – | – | – | – | – | – | –
CC1CCC(C(C)CS)CC1S (configuration not stated) | – | inactive | – | – | – | inactive | – | – | – | – | 4.25 µM (active) | 20 µM (active) | 28.8 µM (active) | – | 28 µM (active) | 4.84 µM (active) | 6.95 µM (active) | – | 29.1 µM (active)
CC[Si](OC(C)=O)(OC(C)=O)OC(C)=O | inactive | inactive | inactive | inactive | inactive | inactive | inactive | inactive | inactive | – | – | – | – | – | – | 16.1 µM (active) | – | – | –
Cc1ccc(O)c(C(C)(C)C)c1 | inactive | – | – | – | – | inactive | inactive | – | – | 36.3 µM (active) | 34.9 µM (active) | 20 µM (active) | 30 µM (active) | – | – | 13.6 µM (active) | 30.9 µM (active) | – | –
OC1OC[C@@H](O)[C@H](O)[C@H]1O (some centres not stated) | inactive | inactive | inactive | inactive | inactive | inactive | inactive | inactive | inactive | – | – | – | – | – | – | – | – | – | –
O=C(O)c1ccc([N+](=O)[O-])cc1 | inactive | inactive | inactive | inactive | inactive | inactive | inactive | inactive | inactive | – | – | – | – | – | – | – | – | inactive | –
CCCCC(CC)COCCC#N (configuration not stated) | inactive | inactive | – | inactive | inactive | inactive | inactive | – | inactive | – | 20 µM (active) | – | – | – | – | 11.1 µM (active) | – | – | –
Nc1cc([N+](=O)[O-])ccc1O | inactive | inactive | inactive | inactive | inactive | inactive | inactive | – | inactive | – | – | – | – | – | – | 20 µM (active) and 10.8 µM (active) | – | inactive | 20 µM (active)
CC(=O)/C=C/C1=C(C)CCCC1(C)C | inactive | inactive | inactive | inactive | – | inactive | inactive | inactive | inactive | – | – | – | 0.016 µM (active) | – | – | – | – | inactive | –
N#Cc1ccc(CC(=NNC(=O)Nc2ccc(OC(F)(F)F)cc2)c2cccc(C(F)(F)F)c2)cc1 | inactive | inactive | inactive | inactive | inactive | inactive | inactive | inactive | inactive | – | – | – | – | – | – | – | – | – | –
CN(CCOc1ccc(CC2SC(=O)NC2=O)cc1)c1ccccn1 (configuration not stated) | inactive | – | – | inactive | inactive | inactive | inactive | – | – | 5.59 µM (active) | 0.0536 µM (active) | – | – | – | – | 13.3 µM (active) | 0.0484 µM (active) | inactive | –
C=CCOC(=O)CCC1CCCCC1 | inactive | inactive | inactive | inactive | inactive | inactive | inactive | – | inactive | – | – | – | – | – | – | 30.8 µM (active) and 37.8 µM (active) | – | inactive | –
Nc1cc([N+](=O)[O-])ccc1Cl | inactive | inactive | inactive | inactive | inactive | inactive | inactive | inactive | inactive | – | – | – | – | – | – | – | – | inactive | –
